Bioassay records as filed in PubChem.
Compounds with a hit are over-represented: about 1.1% of the library has one in this group of screens.
SARS PLpro yeast: inhibitors of SARS-CoV papain-like protease in yeast | S. cerevisiae expressing SARS-CoV PLpro, growth rescue | Potency, µM (series often up to 32.9 µM), inactives show at the highest dose activity, positive = growth rescue, usual class: activators | 330,000 compounds, 0.19% hits | AID 485353; calls by dose curve; note: 0% is about no effect; nearly all actives have a fitted effect of over 55% in size
FBPA Giardia inh: blocks Giardia fructose-bisphosphate aldolase activity; purified Giardia FBPA; 290,000 compounds, 0.71% hits; Potency, µM (doses to about 59.6 µM), for the others: at the top dose activity, negative = inhibition, hits mostly inhibitors; AID 2451; A8B2U2; note: % is set by controls: 0 for no effect and ±100 for the full control effect; nearly all actives have a fitted effect of over 55% in size
Target sequence (A8B2U2 whole entry, looked up): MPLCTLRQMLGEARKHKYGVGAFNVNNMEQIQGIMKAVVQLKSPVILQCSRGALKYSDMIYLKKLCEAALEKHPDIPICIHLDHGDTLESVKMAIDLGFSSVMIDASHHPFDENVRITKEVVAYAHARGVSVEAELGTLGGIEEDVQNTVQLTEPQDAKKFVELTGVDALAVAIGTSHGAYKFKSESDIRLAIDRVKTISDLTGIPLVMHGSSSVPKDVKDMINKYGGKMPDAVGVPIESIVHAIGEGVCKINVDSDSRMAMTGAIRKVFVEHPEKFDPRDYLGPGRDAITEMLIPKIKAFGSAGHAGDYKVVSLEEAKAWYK
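Giardia FBPA (40 nM reagent) was preincubated 10 min at RT with compound (up to 57.5 uM final), then substrate plus GAPDH/TPI/NAD/arsenate coupling system with diaphorase/resazurin was added; resorufin fluorescence (525/598 nm) was read after 20 min.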
AmpC inh no detg: AmpC beta-lactamase inhibition without detergent. P00811. AmpC nitrocefin hydrolysis, absorbance 480 nm, 0.0001% Triton. Potency, µM (top dose mostly 57.1 µM), for the others: at the highest dose activity change, negative = inhibition, actives largely listed as inhibitors. 330,000 compounds, 0.52% hits. AID 485341;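 note: plate controls were no compound for no effect and no enzyme for full effect; nearly all actives have a fitted effect of over 20% in size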
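20 mM phosphate pH 7.0 + 0.01% (detergent screen) or 0.0001% Triton X-100; 5.3 nM AmpC reagent; cpd preinc 15 min RT; nitrocefin (800 uM stock) to start; A480 q20 s × 4 min; Activity was normalised to no-enzyme and no-compound control wells.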
AmpC inh detg: blocks E. coli AmpC beta-lactamase in detergent assay; P00811; AmpC hydrolysis of nitrocefin, absorbance 480 nm, 0.01% Triton; Potency, µM (doses to about 114 µM), inactives show top-dose activity change, negative = inhibition, most hits filed as inhibitors; 370,000 compounds, 0.041% hits; AID 485294;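 note: 0% = no-compound wells and -100% = no-enzyme wells; nearly all actives have a fitted effect of over 25% in size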
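AmpC (5.3 nM in the dispensed reagent) in 20 mM phosphate pH 7.0 with 0.01% (detergent screen) or 0.0001% Triton X-100 was preincubated with compounds for 15 min at room temperature. Nitrocefin was then added from an 800 uM solution, and hydrolysis was followed at 480 nm.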
Numbers without * were called inactive; ? = inconclusive; · = no result shown; [ ] = dose if it differs, or a comment. Unless noted, calls come from the whole dose curve; as a rule, active = well fitted curve in the direction sought with a large enough effect; inconclusive = small, poorly fitted or top-dose-only effect, or another doubt; inactive = no such curve, though single readings can be large; an effect the other way counts as inactive or inconclusive. Potency is the fitted concentration of half-maximal effect.

SMILES	SARS PLpro yeast	FBPA Giardia inh	AmpC inh no detg	AmpC inh detg
CCCCc1nc2c(c3c1C[C@H](C)OC3)CN(C(=O)Nc1cccc(C#N)c1)CC2	·	1%[12.9 µM]	·	·
Cc1ccc(NC(=O)COc2ccc(C(=O)c3ccccc3)cc2)c(O)c1	-2%	1%	16µM*	1%
CC(=O)c1ccc(N2CCN(C(=O)NCc3noc4ccc(C)cc34)CC2)cc1	·	·	·	-1%
COC(=O)C1=C(C(=O)OC)[C@@H]2N(Cc3ccccc3)c3ccccc3[C@@]23C[C@@H](C(=O)OC)N(S(=O)(=O)c2cccs2)C3=N1	·	0%[12.9 µM]	·	·
O=c1[nH]c2cc(Cl)c(O)cc2o1	·	-6%	·	·
CCc1ccccc1N1CC23C=CC(O2)C(C(=O)O)C3C1=O (configuration not stated)	4%	-1%	3.5µM*	1%
CCOC(=O)N1CCN(c2cc(=O)n(-c3ccc(C)cc3)c(=O)[nH]2)CC1	5%	-3%	-1%	-1%
COc1cccc(Cn2ncc3c4sc(B(O)O)cc4n(C)c3c2=O)c1	-7%	·	2.2µM*	1.1µM*
CCN(c1ccccc1)S(=O)(=O)c1ccc(NC(=S)NC(=O)c2cccs2)cc1	4%	-1%	14µM*	1%
CS(=O)(=O)c1cc([N+](=O)[O-])c(Sc2nc3ccccc3[nH]2)c([N+](=O)[O-])c1	-7%	?	22µM*	?
COc1ccc2c(c1)C(=O)[C@@H](OC(=O)NS(=O)(=O)c1ccc(F)cc1)[C@H](c1ccc(OC)c(Br)c1)O2	·	1%	·	·
O=C(Nc1nccs1)c1cc2sccc2n1Cc1ccc(F)cc1	0%	-9%	22µM*	-10%
Cc1ccc(C(=O)OC2OC(=O)C(Cl)=C2N2CCOCC2)cc1 (configuration not stated)	-3%	4%	-49%	11µM*
Cc1ccc(NCCC(=O)c2cccc([N+](=O)[O-])c2)c(C)c1	-32%	4%	20µM*	5%
CC(=NCC1CCCO1)c1c(O)n(Cc2ccccc2)c(=O)[nH]c1=O (configuration not stated)	3%	-1%	2.2µM*	7%
C/C(=N/NC(=O)c1cc2ccccc2cc1O)c1ccco1	2%	·	25µM*	-1%
COc1cc(/C=N/Nc2nncn2N)ccc1OCc1c(C)no[n+]1[O-]	-1%	5µM*	18%	3%
O=C(O)c1ccccc1C(=O)Nc1n[nH]c(=S)s1	28%	10µM*	-36%	-2%
Cc1nc(C)c(/C(O)=C/c2nc3ccc([N+](=O)[O-])cc3oc2=O)o1	-1%	13µM*	-19%	10%
CCc1ccc(CN(C(=O)Nc2cccc(Cl)c2)c2ccccn2)cc1	·	·	·	3%
N#Cc1ccc2c(c1)C[C@]1(CCCCN3C(=O)c4ccccc4C3=O)Oc3c(c(=O)oc4ccc(F)cc34)C2O1	-13%[6.58 µM]	-5%[12.9 µM]	-23%[11.4 µM]	1%[22.9 µM]
Nc1ccccc1Oc1ccccc1	·	-2%	·	·
CC(=Nc1ccc(C)c(C)c1)C1=C(O)CCC1=O	-3%	0%	-13%	-6%
O=C(Nc1nnc(-c2ccc3c(c2)CCCC3)o1)c1ccc(Cl)cc1Cl	-22%	?	35µM*	?
CCN(CC)S(=O)(=O)c1cccc(NC(=O)CNc2cccc(S(=O)(=O)N3CCCC3)c2)c1	-4%	-3%	28µM*	0%
SMILES	SARS PLpro yeast	FBPA Giardia inh	AmpC inh no detg	AmpC inh detg
CCCn1c(/N=C/c2ccccc2O)nc2ccccc21	0%	-2%	-12%	4%
CCc1c(C)sc(NC(=O)c2cccs2)c1C#N	-8%	?	-27%	2%
O=C1C2=CC[C@H]3C(=O)N(Cc4ccc5c(c4)OCO5)C(=O)[C@@H]3[C@@H]2[C@H](O)[C@@H]2O[C@H]12	·	0%[12.9 µM]	·	·
CCOc1ccc(NC(=O)N[C@@H](Cc2ccccc2)C(=O)O)cc1	0%	-7%	-1%	1%
CC1=C(C(=O)NC2CCCC(C)C2C)C2(CCCCC2)OC1=O (configuration not stated)	22%	-3%	35µM*	-4%
Cc1nn(-c2ccccn2)c2c1-c1nc(N)ncc1CC2	5%	16µM*	-20%	-13%
O=C(Nc1ccc(Br)c(Cl)c1)C1CC1	-20%	-4%	2.2µM*	1%
CCOc1ccc(NC(=O)C(=O)NCCCn2ccnc2)cc1	-1%	4%	0.16µM*	-5%
O=C1NC(=Nc2ccc3ccccc3c2)S/C1=C/c1ccco1	1%	-8%	32µM*	2%
COC(=O)COc1ccc(S(=O)(=O)NCCC2=CCCCC2)cc1	-6%	-1%	0.14µM*	3%
COc1ccc(OC)c(/C=N/NC(=O)c2ccc(Cn3cc([N+](=O)[O-])cn3)o2)c1	-14%	4%	40µM*	?
CC(C)(S)[C@@H](N)C(=O)O	2%	13µM*	-24%	-11%
CCc1ccc(NC(=O)Cn2c(=O)n(CCc3ccccc3)c(=O)c3sc4ccccc4c32)cc1	·	·	·	-11%
c1cncc(CNc2ncnc3ccc(-c4ccc5c(c4)OCCO5)cc23)c1	6%	·	-29%	-7%
O=C(CC1SC2=NCCN2C1=O)Nc1ccc(Br)cc1 (configuration not stated)	4%	3%	-14%	-7%
O=[N+]([O-])c1ccc(NC(=S)NCCc2ccc(Cl)cc2)cc1	-30%	-4%	0.14µM*	0%
CCOC(=O)c1cc(CC)sc1/N=C/C1C(=O)NC(=S)NC1=O	0%	18µM*	-28%	1%
Cc1cc(C)n2nc(S(=O)(=O)N(CC(C)C)CC(C)C)nc2n1	-4%	1%	10µM*	?
CC(C)CS(=O)(=O)c1oc(-c2ccc(F)cc2)nc1S(=O)(=O)c1ccccc1	·	·	·	-7%
N=c1n(Cc2ccccc2)c2ccccc2n1CC(O)COc1ccccc1 (configuration not stated)	22µM*	0%	2%	-6%
CCOC(=O)c1cc(CC)sc1/N=C/C1C(=O)CC(C)(C)CC1=O	17%	3%	-7%	4%
Fc1ccccc1N1CCN(c2ncnc3nc[nH]c23)CC1	1%	0%	-13%	2%
Nc1nc(Cl)nc2c1ncn2[C@@H]1O[C@H](COP(=O)(O)OP(=O)(O)OP(=O)(O)O)[C@H](O)[C@H]1O	·	-2%	·	·
Cc1cc(/C=C2\SC(=S)NC2=O)c(C)n1-c1ccc(O)cc1	-5%	8%	11µM*	-3%
NS(=O)(=O)c1ccc(NC2=CC(=O)C(=O)c3ccccc32)cc1	·	2.5µM*	-40%	?
Cc1cc(C)cc(NS(=O)(=O)c2ccc3[nH]cc(C(=O)NCc4ccco4)c(=O)c3c2)c1	10%	-9%	16µM*	-10%
O=C(Nc1ccc(S(=O)(=O)Nc2ncccn2)cc1)C(F)(F)F	5µM*	?	-16%	-6%
